Test results reported in the supplement of paper PMC9694430.
Where “and” joins values, the source holds several entries; their conditions need not be identical. Equal entries are not always repeated.

Assays:
Experiment in all cases: thermal shift delta Tm vs DMSO control; higher = stronger stabilization (binding)
Conditions in all cases: 12.5 µM; protein concentration 2 µM
[1] = system: LOC_OS01G01410-cb001
How it was run: (§1)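 The melting temperature shift given here is a triplicate mean, measured against protein that received only DMSO. Melting temperatures came from Boltzmann fits of differential scanning fluorimetry data on E. coli-expressed, purified rice kinase domain constructs. Each 19.5 μl well contained 2 μM kinase, 100 mM potassium phosphate pH 7.5, 150 mM NaCl, 10% glycerol, 5 × SYPRO Orange and compound in DMSO. Plates were scanned from 25°C to 95°C at 0.05°C/s.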

[2] = system: LOC_OS01G02750-cb003
How it was run: as §1

[3] = system: LOC_OS01G10900-cb004
How it was run: as §1

[4] = system: LOC_OS01G13800-cb001
How it was run: as §1

[5] = system: LOC_OS01G14860-cb001
How it was run: as §1

[6] = system: LOC_OS01G21960-cb002
How it was run: as §1

[7] = system: LOC_OS01G39600-cb002
How it was run: as §1

[8] = system: LOC_OS01G48390-cb002
How it was run: as §1

[9] = system: LOC_OS01G51400-cb002
How it was run: as §1

[10] = system: T1, LOC_OS01G52050-cb004
T1 sequence (whole entry): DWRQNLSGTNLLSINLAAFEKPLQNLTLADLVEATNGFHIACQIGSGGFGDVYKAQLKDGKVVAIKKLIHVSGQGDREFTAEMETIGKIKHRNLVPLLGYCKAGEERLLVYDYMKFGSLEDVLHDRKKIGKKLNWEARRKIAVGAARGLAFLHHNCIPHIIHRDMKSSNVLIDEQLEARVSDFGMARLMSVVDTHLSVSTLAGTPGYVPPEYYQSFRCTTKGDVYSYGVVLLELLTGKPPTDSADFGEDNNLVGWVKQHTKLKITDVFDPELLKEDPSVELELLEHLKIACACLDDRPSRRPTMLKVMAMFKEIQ
How it was run: as §1

[11] = system: LOC_OS01G57100-cb003
How it was run: as §1

[12] = system: LOC_OS01G60330-cb001
How it was run: as §1

[13] = system: LOC_OS01G60700-cb002
How it was run: as §1

[14] = system: LOC_OS01G63280-cb003
How it was run: as §1

[15] = system: LOC_OS01G67340-cb003
How it was run: as §1

[16] = system: LOC_OS01G70970-cb002
How it was run: as §1

[17] = system: LOC_OS02G07810-cb001
How it was run: as §1

[18] = system: LOC_OS02G08530-cb003
How it was run: as §1

[19] = system: LOC_OS02G14120-cb001
How it was run: as §1

[20] = system: LOC_OS02G17970-cb001
How it was run: as §1

Row | SMILES | thermal shift delta Tm [1] | thermal shift delta Tm [2] | thermal shift delta Tm [3] | thermal shift delta Tm [4] | thermal shift delta Tm [5] | thermal shift delta Tm [6] | thermal shift delta Tm [7] | thermal shift delta Tm [8] | thermal shift delta Tm [9] | thermal shift delta Tm [10] | thermal shift delta Tm [11] | thermal shift delta Tm [12] | thermal shift delta Tm [13] | thermal shift delta Tm [14] | thermal shift delta Tm [15] | thermal shift delta Tm [16] | thermal shift delta Tm [17] | thermal shift delta Tm [18] | thermal shift delta Tm [19] | thermal shift delta Tm [20]
1 | C[C@@H]1COCCN1c1cc(=O)n2c(n1)N(Cc1cncc(Cl)c1)[C@H](C(F)(F)F)CC2 | 0.21 °C | 1.55 °C | 0.48 °C | 1.15 °C | 0.32 °C | 0.45 °C | 0.34 °C | 0.95 °C | 0.31 °C | 0.49 °C | 1.19 °C | 1.13 °C | 1.05 °C | 0.61 °C | 0.35 °C | 0.33 °C | 0.77 °C | 0.7 °C | 0.82 °C | 1.7 °C
2 | CN(c1ncccc1CNc1nc(Nc2ccc3c(c2)CC(=O)N3)ncc1C(F)(F)F)S(C)(=O)=O | 1.79 °C and 2.31 °C | 3.54 °C and 4.36 °C | 1.71 °C and 2.09 °C | -0.44 °C and -0.69 °C | 4.96 °C and 3.99 °C | 2.13 °C and 2.41 °C | 8.29 °C and 12.3 °C | 2.62 °C and 2.82 °C | 1.29 °C and 1.71 °C | 5.25 °C and 6.24 °C | 1.74 °C and 1.7 °C | 2.27 °C and 2.55 °C | 0.88 °C and 1.26 °C | 2.29 °C and 3.24 °C | 1.9 °C and 2.14 °C | 6.41 °C and 7.59 °C | 0.34 °C and 0.67 °C | 1.99 °C and 2.23 °C | 4.47 °C and 5.67 °C | 0.58 °C and 1.27 °C
3 | Nc1nc(Nc2ccc(S(N)(=O)=O)cc2)nn1C(=O)c1c(F)cccc1F | 4.86 °C | 1.06 °C | 0.71 °C | 0.59 °C | 5.95 °C | 1.73 °C | 4.79 °C | 5.9 °C | 0.49 °C | 5.43 °C | 1.36 °C | 7.23 °C | 0.65 °C | 3.58 °C | 3.74 °C | 3.11 °C | 1.06 °C | 1.98 °C | 8.28 °C | 0.44 °C
4 | Oc1c(F)cc(-c2cnccc2-c2ccc(N3CCOCC3)cc2)cc1F | 0.86 °C | 0.33 °C | 0.19 °C | 0.41 °C | 0.2 °C | 0.65 °C | -0.24 °C | 0 °C | 0.36 °C | -0.22 °C | 1.14 °C | 1.01 °C | 0.34 °C | 0.58 °C | 0.1 °C | 0.21 °C | 0.35 °C | 0.7 °C | 0.35 °C | 0.29 °C
5 | CCS(=O)(=O)N1CC(CC#N)(n2cc(-c3ncnc4[nH]ccc34)cn2)C1 | 0.57 °C | 1.52 °C | 0.33 °C | 0.37 °C | 2.29 °C | 1.23 °C | 0.17 °C | 0.14 °C | 0.39 °C | 1.36 °C | 2.25 °C | 0.75 °C | 1.26 °C | 1.3 °C | 0.81 °C | 0.39 °C | 0.37 °C | 1.89 °C | 4.11 °C | 0.86 °C
6 | CN1CCC(CNc2ccc3ncc(-c4cccc(OC(F)(F)F)c4)n3n2)CC1 [SGI-1776 free base] | 0.34 °C | 4.11 °C | 3.96 °C | 0.13 °C | 0.51 °C | 2.41 °C | 0.68 °C | 0.82 °C | 0.07 °C | 3.81 °C | 0.83 °C | 0.19 °C | 0.47 °C | 0.98 °C | -0.25 °C | 1.79 °C | 0.42 °C | 2.78 °C | 7.23 °C | -0.26 °C
7 | Cc1c(CN2CCN(C(=O)[C@H](C)O)CC2)sc2c(N3CCOCC3)nc(-c3cnc(N)nc3)nc12 [Apitolisib (GDC-0980, RG7422)] | 0.32 °C | 0.18 °C | 0.13 °C | 0.56 °C | 0.1 °C | 0.49 °C | 0.16 °C | 0.64 °C | 0.53 °C | 0.42 °C | 0.9 °C | 0.98 °C | 0.46 °C | 0.4 °C | 0.25 °C | 0.37 °C | 1.43 °C | 1.01 °C | 0.42 °C | 1.03 °C
8 | Nc1cc(C(F)(F)F)c(-c2cc(N3CCOCC3)nc(N3CCOCC3)n2)cn1 [Buparlisib (BKM120, NVP-BKM120)] | 0.58 °C | 0.22 °C | 0.31 °C | 0.04 °C | 0.19 °C | 0.6 °C | 0.55 °C | 0.7 °C | 0.92 °C | 0.06 °C | 2.16 °C | 0.57 °C | 1.2 °C | 0.16 °C | 0.47 °C | 0.27 °C | 1.48 °C | 0.84 °C | 0.46 °C | 0.37 °C
9 | O=C(O)c1ccc(-c2c[nH]c3ncc(-c4ccccc4)cc23)cc1C1CCCC1 | 5.06 °C | 4.25 °C | 0.46 °C | -0.9 °C | 5.49 °C | 1.3 °C | 14.5 °C | -1.42 °C | -0.58 °C | 10.5 °C | 1.09 °C | -0.77 °C | -3.79 °C | 2.57 °C | 4.86 °C | 6.62 °C | 0.4 °C | 4.81 °C | 10.7 °C | -1.49 °C
10 | O=C(NOC[C@H](O)CO)c1ccc(F)c(F)c1Nc1ccc(I)cc1F | 1.23 °C | 0.99 °C | 0.49 °C | 0.45 °C | 0.5 °C | 0.89 °C | 0.66 °C | 0.89 °C | 0.22 °C | 0.59 °C | 0.81 °C | 1.22 °C | 1.23 °C | 0.57 °C | 0.04 °C | 0.46 °C | 1.39 °C | 1.15 °C | 1.04 °C | 0.52 °C
11 | CC1(COc2ccc3c(c2)ncn3-c2ccc3cccc(N4CCC(N)CC4)c3n2)COC1 | 1.38 °C | 7.03 °C | 1.43 °C | -0.87 °C | 1.96 °C | 3.78 °C | 2.31 °C | 0.25 °C | 0.13 °C | 11.9 °C | 1.84 °C | 0.86 °C | 0.41 °C | 0.93 °C | 3.44 °C | 7.9 °C | 0.2 °C | 3.47 °C | 11.5 °C | 0.58 °C
12 | C[C@@H]1COC(Nc2ccc3ncnc(Nc4ccc(OCc5nccs5)c(Cl)c4)c3c2)=N1 [Varlitinib] | 2.18 °C | 0.28 °C | 0.95 °C | 0.39 °C | 1.1 °C | 2.04 °C | 0.66 °C | 1.02 °C | 0.22 °C | 0.92 °C | 1.92 °C | 1.09 °C | 1.53 °C | 1.44 °C | 0.64 °C | 0.88 °C | 0.94 °C | 0.76 °C | 0.74 °C | 1.04 °C
